Publication PMC5540273 (PLoS ONE, 2017)

Tests used:
Conditions in all cases: concentration: 1 μM, replicates: in singlicate; n = 1
SNARK = system: T1, SNARK
T1 construct: gene NUAK2

SNRK = system: SNRK
SRC = system: SRC
SRMS = system: SRMS
SRPK1 = system: SRPK1
SRPK2 = system: SRPK2
SRPK3 = system: SRPK3
STK16 = system: STK16
STK33 = system: STK33
STK35 = system: STK35
STK36 = system: STK36
STK39 = system: STK39
SYK = system: SYK
SgK110 = system: SgK110
TAK1 = system: T2, TAK1
T2 construct: gene MAP3K7

TAOK1 = system: TAOK1
TAOK2 = system: TAOK2
TAOK3 = system: TAOK3
TBK1 = system: TBK1
TEC = system: TEC
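Note: KINOMEscan kinase panel screen.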

SMILES | %Inh (SNARK) [%] | %Inh (SNRK) [%] | %Inh (SRC) [%] | %Inh (SRMS) [%] | %Inh (SRPK1) [%] | %Inh (SRPK2) [%] | %Inh (SRPK3) [%] | %Inh (STK16) [%] | %Inh (STK33) [%] | %Inh (STK35) [%] | %Inh (STK36) [%] | %Inh (STK39) [%] | %Inh (SYK) [%] | %Inh (SgK110) [%] | %Inh (TAK1) [%] | %Inh (TAOK1) [%] | %Inh (TAOK2) [%] | %Inh (TAOK3) [%] | %Inh (TBK1) [%] | %Inh (TEC) [%]
CCn1c(-c2nonc2N)nc2c(-c3ccccc3)ncc(OCCCN)c21.O=C(O)C(F)(F)F.O=C(O)C(F)(F)F [GSK260205] | 0 | 57 | 0 | 0 | 22 | 0 | 0 | 0 | 0 | 0 | 0 | 7 | 19 | 0 | 0 | 0 | 0 | 0 | 5 | 0
Cl.Cl.NCC(NC(=O)c1cc(-c2cccnc2)c(-c2ccnc3[nH]ccc23)s1)c1ccccc1 (stereo not shown) [GSK1323434] | 65 | 0 | 33 | 0 | 44 | 14 | 0 | 26 | 18 | 0 | 0 | 64 | 18 | 0 | 45 | 29 | 0 | 0 | 2 | 27
Cc1ccc(O)cc1Nc1ccnc2cc(-c3ccc(CN4CCCCC4)o3)ccc12 [GW557777] | 11 | 0 | 100 | 23 | 32 | 0 | 15 | 22 | 61 | 0 | 0 | 0 | 69 | 0 | 35 | 0 | 0 | 0 | 0 | 21
Cc1ccc(C)c(NC(=O)Nc2ccc(C)c(-c3ccc(C(=O)Nc4ccncc4)cc3)c2)c1 [GSK1398473] | 0 | 5 | 8 | 0 | 26 | 0 | 0 | 8 | 3 | 6 | 2 | 5 | 17 | 20 | 0 | 0 | 0 | 0 | 2 | 5
CC(C)c1nc(-c2cccc(NS(=O)(=O)c3c(F)cccc3F)c2)c(-c2ccnc(Nc3ccc(N4CCOCC4)nc3)n2)s1.Cl [GSK1723980] | 0 | 0 | 100 | 99.7 | 48 | 0 | 0 | 30 | 62 | 30 | 100 | 10 | 69 | 0 | 81 | 0 | 0 | 0 | 18 | 80
COc1cccc2c(-c3ccncc3)c(-c3ccc(F)cc3)nn12 [GW468513] | 9 | 0 | 1 | 0 | 0 | 0 | 2 | 5 | 1 | 0 | 54 | 14 | 0 | 0 | 0 | 0 | 0 | 0 | 2 | 4
Cc1ccc(NC(=O)c2ccc(Cl)c(Cl)c2)cc1-c1ccc(C(=O)Nc2ccncc2)cc1 [GSK1398460] | 9 | 0 | 23 | 0 | 34 | 0 | 14 | 14 | 0 | 0 | 0 | 0 | 21 | 4 | 12 | 0 | 0 | 0 | 23 | 15
CC(C)NCC(Cc1ccccc1)NC(=O)c1cc(Br)c(-c2ccnc3[nH]ccc23)s1.Cl.Cl (stereo not shown) [GSK1383281] | 89 | 0 | 0 | 0 | 43 | 0 | 0 | 46 | 96.6 | 0 | 0 | 0 | 0 | 73 | 0 | 41 | 0 | 0 | 20 | 0
